MITF primary = blocks human microphthalmia-associated transcription factor; O75030; AlphaScreen MITF homodimerization, bead proximity signal; inhibition, % at 2.6 µM; hit rate 0.91% among 650,000; in the data active = inhibition above about 50%;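 also: 0% = vehicle wells with protein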
Target sequence (O75030 whole entry, looked up): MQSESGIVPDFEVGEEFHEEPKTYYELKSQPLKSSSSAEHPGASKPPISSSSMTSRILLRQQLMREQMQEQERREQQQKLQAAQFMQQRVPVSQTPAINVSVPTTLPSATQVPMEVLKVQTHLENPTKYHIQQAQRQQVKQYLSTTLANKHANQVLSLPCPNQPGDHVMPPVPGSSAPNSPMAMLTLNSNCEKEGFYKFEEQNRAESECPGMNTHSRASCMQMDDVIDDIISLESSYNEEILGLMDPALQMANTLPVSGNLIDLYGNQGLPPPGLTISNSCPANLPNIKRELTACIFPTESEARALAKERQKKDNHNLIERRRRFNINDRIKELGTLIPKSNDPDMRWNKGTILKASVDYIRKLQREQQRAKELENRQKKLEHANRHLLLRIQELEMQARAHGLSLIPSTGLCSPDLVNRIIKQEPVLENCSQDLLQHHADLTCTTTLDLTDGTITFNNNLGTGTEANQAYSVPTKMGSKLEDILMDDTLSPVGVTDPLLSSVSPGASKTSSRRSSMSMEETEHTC
GPR151 ag = human GPR151 activation; Q8TDV0; AID 1508602; hit rate 1% among 650,000; PathHunter beta-arrestin GPR151 cells, luminescence; activation, % at 11.2 µM; in the data active = activation above about 4.9%;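 also: 0% = median of compound wells and 100% = cells with positive control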
FBW7 activator = activators of human E3 ligase FBW7; Q969H0; hit rate 0.13% among 650,000; normalized activity (activation), % at 26.1 µM; AlphaScreen FBW7–phospho-cyclin E peptide binding, activator screen; AID 1259310; in the data active = normalized activity above about 1.9%;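 also: purified mutant Fbw7 with reduced substrate affinity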
TEAD-YAP block = TEAD-YAP interaction inhibition. HEK-TIYL cells, TEAD-Gal4/YAP UAS-luciferase luminescence. inhibition, % at 9.12 µM. hit rate 1.4% among 640,000. AID 1259422; in the data active = inhibition above about 32%;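 also: 0% = median of test compound wells and 100% = reference inhibitor wells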
GPR151 conf act = human GPR151 activation, confirmation screen; 6,700 tested, under 10 active; shares compounds with GPR151 ag; AID 1508609; activation, % at 11.2 µM; GPR151 PathHunter beta-arrestin cells, luminescence, 90 min; % of EA-reagent control over plate median;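 active = mean percent activation across replicates above the confirmation screen cutoff of 4.91%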
GPR119 counter = activates human GPR119 in a GPR151 counter-screen | shares compounds with GPR151 ag | GPR119 PathHunter beta-arrestin cells, luminescence, 90 min; 0 = compound-well median, 100 = enzyme-acceptor control | activation, % at 11.2 µM | hit rate 0.3% among 6,700;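 active = mean percent activation in the counterscreen above 29.09%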;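 also: counterscreen on off-target GPR119 to flag nonselective hits from the GPR151 activator screen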
* marks the source's active call; other numbers are inactive results; ! = repeats disagree. Shown are actives, neighbours in structure and some others; about 3.4% of the full set was active somewhere.

Cc1ccc(-c2noc(C3CCN(S(=O)(=O)c4ccccc4)CC3)n2)cc1 was read as MITF primary -26, GPR151 ag 0, FBW7 activator 0 and TEAD-YAP block 0.
Screening COc1ccc(/C(N)=N/OC(=O)c2cc(Cl)ccc2OC)cc1 returned MITF primary 7, GPR151 ag 6.8*, FBW7 activator 0, TEAD-YAP block 7, GPR151 conf act 0 and GPR119 counter -1.
CC(=O)Nc1nnc(SCc2cc(=O)c(OC(=O)c3ccccc3[N+](=O)[O-])co2)s1 was read as MITF primary 12, GPR151 ag 6.4*, FBW7 activator 0, TEAD-YAP block 6, GPR151 conf act 0 and GPR119 counter 1.
`O=C(CCCCCn1c(=S)[nH]c2cc3c(cc2c1=O)OCO3)NCc1ccccc1` gave MITF primary 4, GPR151 ag 1, FBW7 activator 0 and TEAD-YAP block -1.
CCc1nn(CC(=O)NC2CCCCC2C)c(=O)c2cc3sc(C)cc3n12 (configuration not stated) was read as MITF primary 5, GPR151 ag -1, FBW7 activator 0 and TEAD-YAP block -3.
`COc1ccc(CCNc2nc(NC3CCC(O)CC3)nc3c2ncn3Cc2ccc(C(F)(F)F)cc2)cc1` (configuration not stated) gave MITF primary -13, GPR151 ag 5.9*, FBW7 activator 0, TEAD-YAP block 36*, GPR151 conf act 0 and GPR119 counter 37*.
Cc1[nH]c2ccccc2c1C(=O)CSc1nc(N)cc(=O)[nH]1 was read as MITF primary 6, GPR151 ag 5.8*, FBW7 activator 0, TEAD-YAP block 10, GPR151 conf act 0 and GPR119 counter 7.
COc1ccc(CCNC2CC(=O)N(c3ccccc3)C2=O)cc1 (configuration not stated) was read as MITF primary 0, GPR151 ag 5.8*, FBW7 activator 0, TEAD-YAP block 6, GPR151 conf act 0 and GPR119 counter 4.
`COc1ccc(CNCC2CCCO2)c(OC)c1OC` (configuration not stated) gave MITF primary 6, GPR151 ag 5.9*, FBW7 activator 0, TEAD-YAP block 5, GPR151 conf act 0 and GPR119 counter 7.
`Cc1cc(C)n(-c2cc(NCCO)nc(C)n2)n1` gave MITF primary -3, GPR151 ag 11*, FBW7 activator 0, TEAD-YAP block 2, GPR151 conf act 0 and GPR119 counter -11.
COc1cc(/C=c2\sc3nc(=O)c(C)nn3c2=O)ccc1OC(C)=O was read as MITF primary 4, GPR151 ag 14*, FBW7 activator 0, TEAD-YAP block 3, GPR151 conf act 0 and GPR119 counter -1.
COc1ccc(S(=O)(=O)Nc2ccccc2SC)cc1Br was read as MITF primary 16, GPR151 ag 5.7*, FBW7 activator 1, TEAD-YAP block -3, GPR151 conf act -1 and GPR119 counter 4.
Screening Cc1cc(C)c(NC(=O)c2cc([N+](=O)[O-])ccc2N2CCOCC2)c(C)c1 returned MITF primary -4, GPR151 ag 0, FBW7 activator 0 and TEAD-YAP block 2.
O=c1c2ccccc2ncn1CCCOc1ccccc1[N+](=O)[O-] was read as MITF primary 1, GPR151 ag 4.9*, FBW7 activator 0, TEAD-YAP block -85, GPR151 conf act 1 and GPR119 counter -2.
Screening COc1ccc(Cl)cc1N1C(=O)C2CC(C)=C(C)CC2C1=O (configuration not stated) returned MITF primary -5, GPR151 ag 6.8*, FBW7 activator 0, TEAD-YAP block 15, GPR151 conf act 0 and GPR119 counter -6.
For c1ccc(Cc2nc(NC3CCCCC3)c3c4c(sc3n2)CCCC4)cc1 the results were MITF primary 2, GPR151 ag 1, FBW7 activator 0 and TEAD-YAP block -7.
Screening Cc1ccc(NC(=O)CSc2nc3[nH]ncc3c(=O)n2-c2ccc(Br)cc2)cc1Cl returned MITF primary -7, GPR151 ag 7.5*, FBW7 activator 0, TEAD-YAP block 22, GPR151 conf act 0 and GPR119 counter 9.
